Here are results for 15 compounds from PubChem BioAssay (Tox21).

The target in experiment [1] is Thyrotropin receptor (Homo sapiens) (UniProt P16473). Nature of the experiment: qHTS assay to identify small molecule antagonists of the thyroid stimulating hormone receptor (TSHR) signaling pathway (AID 1259385; calls by dose curve; further: nearly all actives have a fitted effect of over 20% in size). In outline:
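Antagonist mode: compound-treated TSHR-expressing HEK293 cells were stimulated with 1.5 ng/mL TSH (final) in presence of Ro20-1724 for 30 min at RT. HTRF cAMP detection after 1 h; each compound tested at 15 concentrations, triplicate.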
For orientation: Quantitative high-throughput screening tests each substance at several concentrations.

A short description of experiment [2]: qHTS assay to identify small molecule agonists of the estrogen receptor alpha (ER-alpha) signaling pathway in the presence of an antagonist - cell viability counter screen (AID 1259386).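 Further: series mostly up to about 92 µM; cells exposed to compounds for 22 h at 37 °C before the viability read; nearly all actives have a fitted effect of over 30% in size.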 In short, it runs like this: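 Fluorescent CellTiter-Fluor viability signal from VM7Luc4E2 cells, with the reagent added during the final hour of a 22hr compound exposure at 37C in the presence of 10.0nM ICI-182,780.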

Experiment [3] concerns the target Progesterone receptor (Homo sapiens) (UniProt P06401). Nature of the experiment: qHTS assay to identify small molecule agonists of the progesterone receptor (PR) signaling pathway (AID 1346784; calls by dose curve; further: nearly all actives have a fitted effect of over 30% in size). In outline: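 Using charcoal-stripped serum (2%) to limit endogenous steroids, PR-UAS-bla HEK 293T cells received compounds for 16 hr at 37C after 6 hr plating; beta-lactamase FRET fluorescence was recorded following 2 hr substrate loading at room temperature.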

The nature of experiment [4]: qHTS assay to identify small molecule antagonists of the progesterone receptor (PR) signaling pathway - cell viability counter screen (AID 1346798). Further: nearly all actives have a fitted effect of over 50% in size. Further: potency means the concentration at half of the fitted maximal effect. In short, it runs like this: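 ATP content as viability readout: CellTiter-Glo luminescence, 30 min room temperature, in PR-UAS-bla HEK293T cells after 16 hr compound/R5020 treatment at 37C and 5% CO2.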
Experiment [5] is described as follows: qHTS assay to identify small molecule agonists of the progesterone receptor (PR) signaling pathway - cell viability counter screen (AID 1346799; calls by dose curve; further: nearly all actives have a fitted effect of over 45% in size). In outline: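 Cytotoxicity in PR-bla HEK293T cells: 16 h compound, 37C; CellTiter-Glo added post-FRET read; luminescence after 30 min RT.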
Experiment [6] in a line: qHTS assay to identify small molecule antagonists of the TGF-beta/Smad signaling pathway - cell viability counter screen (AID 1346824). Further: nearly all actives have a fitted effect of over 50% in size. In outline: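 Cytotoxicity counter-screen run in the same wells as the beta-lactamase Smad reporter read: CellTiter-Glo luminescence after 30 min at room temperature. HEK 293T SBE-bla cells had 5 hr compound exposure at 37 C with TGF-beta1 (0.25 ng/mL stock).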

A short description of experiment [7]: qHTS assay to identify small molecule agonists of the TGF-beta/Smad signaling pathway (AID 1346859; active means well fitted activation curve with a large enough effect in the signal ratio in the repeat runs, not every such curve was filed as active; the % refers to the signal ratio; further: series mostly up to about 77 µM). In short, it runs like this: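 Stable Smad binding element-beta-lactamase HEK 293T cells; 5 hr compound exposure at 37 C under 5% CO2; 2 hr room-temperature substrate step; fluorescence excited at 405 nm, collected at 460 nm and 530 nm.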
Experiment [8] has as its target Thyrotropin-releasing hormone receptor (Homo sapiens) (UniProt P34981). Kind of experiment: qHTS assay to identify small molecule antagonists of the thyrotropin-releasing hormone receptor (TRHR) signaling pathway (AID 1346877; active means well fitted inhibition curve with a large enough effect in the repeat runs, not every such curve was filed as active; further: potency means the concentration at half of the fitted maximal effect). In outline:
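In this cell-based calcium flux format, HEK293 cells expressing TRHR received test compound for 5 min before the agonist TRH (1 nM final). Dye loading lasted 2 h at 37 °C.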

Experiment [9] has as its target Progesterone receptor (Homo sapiens) (UniProt P06401). Nature of the experiment: qHTS assay to identify small molecule antagonists of the progesterone receptor (PR) signaling pathway (AID 1346795; active means well fitted inhibition curve with a large enough effect in the signal ratio in the repeat runs, not every such curve was filed as active; the % refers to the signal ratio). In short, it runs like this:
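Inhibition of R5020-induced (1 nM final) beta-lactamase reporter signal in PR-UAS-bla HEK293T cells was scored by FRET fluorescence after overnight (16 hr) compound treatment.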

Experiment [10] can be described thus: qHTS assay to identify small molecule agonists of the TGF-beta/Smad signaling pathway - cell viability counter screen (AID 1346829). Further: nearly all actives have a fitted effect of over 45% in size. Further: potency means the concentration at half of the fitted maximal effect. In short, it runs like this: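 HEK 293T SBE-bla line, 5 hr compound exposure at 37 C, multiplexed CellTiter-Glo viability read by luminescence.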

Several values for one entry are separate records, joined by “and”; a condition that tells them apart may be missing. Equal entries are not always repeated. Records with an inconclusive call do not appear. A structure can be active in one record and inactive in another. Activity calls are given as the source filed them. Unless noted, the call rests on the fitted dose curve; in most records, active means well fitted curve in the direction sought with a large enough effect in the repeat runs; inconclusive means weak or mixed curves; inactive means no such curve, though single readings can be large; an effect the other way counts as inactive or inconclusive.

Sequence of Thyrotropin-releasing hormone receptor (Homo sapiens) (P34981 whole entry, looked up): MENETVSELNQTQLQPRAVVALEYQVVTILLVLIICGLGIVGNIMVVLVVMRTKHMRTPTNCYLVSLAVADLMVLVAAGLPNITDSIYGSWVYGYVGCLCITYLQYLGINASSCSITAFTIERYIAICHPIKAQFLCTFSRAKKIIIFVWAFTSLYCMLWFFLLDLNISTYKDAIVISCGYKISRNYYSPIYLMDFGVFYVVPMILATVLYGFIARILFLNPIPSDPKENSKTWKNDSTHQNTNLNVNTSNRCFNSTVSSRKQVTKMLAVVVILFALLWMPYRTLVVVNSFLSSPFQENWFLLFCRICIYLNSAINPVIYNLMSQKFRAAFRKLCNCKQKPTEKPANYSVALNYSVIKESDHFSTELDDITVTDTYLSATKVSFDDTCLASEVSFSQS
Sequence of Progesterone receptor (Homo sapiens) (P06401 whole entry, looked up): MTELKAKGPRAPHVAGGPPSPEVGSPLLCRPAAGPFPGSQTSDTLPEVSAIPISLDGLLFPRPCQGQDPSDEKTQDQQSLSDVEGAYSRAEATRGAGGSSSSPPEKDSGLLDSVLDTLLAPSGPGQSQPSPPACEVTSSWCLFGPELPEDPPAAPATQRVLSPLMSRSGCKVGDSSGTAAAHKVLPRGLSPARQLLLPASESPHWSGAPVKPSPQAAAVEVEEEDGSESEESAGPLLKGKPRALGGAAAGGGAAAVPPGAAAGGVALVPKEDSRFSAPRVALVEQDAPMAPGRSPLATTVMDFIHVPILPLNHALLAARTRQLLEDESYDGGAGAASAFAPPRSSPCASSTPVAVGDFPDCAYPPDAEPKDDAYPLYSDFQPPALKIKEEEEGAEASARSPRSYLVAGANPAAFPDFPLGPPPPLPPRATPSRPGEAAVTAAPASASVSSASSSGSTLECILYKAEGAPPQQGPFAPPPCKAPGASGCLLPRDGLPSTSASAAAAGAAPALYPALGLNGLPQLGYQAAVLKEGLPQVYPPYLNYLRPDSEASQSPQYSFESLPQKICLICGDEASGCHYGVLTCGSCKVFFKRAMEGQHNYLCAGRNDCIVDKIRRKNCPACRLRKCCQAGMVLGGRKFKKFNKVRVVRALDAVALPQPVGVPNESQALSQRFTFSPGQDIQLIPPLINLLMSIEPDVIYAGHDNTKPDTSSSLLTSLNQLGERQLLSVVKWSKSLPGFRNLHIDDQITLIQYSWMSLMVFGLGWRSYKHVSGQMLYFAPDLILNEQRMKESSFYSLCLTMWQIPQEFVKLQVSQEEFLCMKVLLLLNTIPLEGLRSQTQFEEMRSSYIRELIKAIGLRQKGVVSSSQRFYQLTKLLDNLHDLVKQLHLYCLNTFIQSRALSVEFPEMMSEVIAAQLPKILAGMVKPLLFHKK
Sequence of Thyrotropin receptor (Homo sapiens) (P16473 whole entry, looked up): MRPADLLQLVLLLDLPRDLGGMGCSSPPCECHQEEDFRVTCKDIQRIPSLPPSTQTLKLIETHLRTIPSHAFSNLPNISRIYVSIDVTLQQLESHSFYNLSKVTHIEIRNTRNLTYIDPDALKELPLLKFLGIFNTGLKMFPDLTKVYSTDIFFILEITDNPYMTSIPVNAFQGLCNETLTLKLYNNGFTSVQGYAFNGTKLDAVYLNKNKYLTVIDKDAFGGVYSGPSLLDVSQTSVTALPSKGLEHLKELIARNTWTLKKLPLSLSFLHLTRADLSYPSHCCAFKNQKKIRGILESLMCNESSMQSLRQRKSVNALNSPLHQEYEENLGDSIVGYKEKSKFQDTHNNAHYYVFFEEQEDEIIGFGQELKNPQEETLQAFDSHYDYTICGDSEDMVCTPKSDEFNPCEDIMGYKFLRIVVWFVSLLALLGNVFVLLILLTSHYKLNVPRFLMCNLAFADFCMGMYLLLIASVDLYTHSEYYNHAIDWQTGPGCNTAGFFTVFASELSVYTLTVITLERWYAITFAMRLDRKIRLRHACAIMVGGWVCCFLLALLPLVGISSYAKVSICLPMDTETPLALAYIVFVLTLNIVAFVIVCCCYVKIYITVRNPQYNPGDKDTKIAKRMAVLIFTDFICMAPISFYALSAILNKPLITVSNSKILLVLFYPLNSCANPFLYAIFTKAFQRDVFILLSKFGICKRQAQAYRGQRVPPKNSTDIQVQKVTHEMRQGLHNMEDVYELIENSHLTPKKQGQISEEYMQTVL

With `C=C1CC[C@@]2(O)[C@H]3Cc4ccc(O)c5c4[C@@]2(CCN3CC2CC2)[C@H]1O5`, the outcome in experiment [1], in experiment [6] and in [7] was inactive. For the same compound, the Potency result in [2], in experiment [3], in [5] and in [8] was “inactive” each time. For the same compound, the Potency in experiment [4] was 2.98 µM (active).

For the compound `COc1cccc([C@@]2(O)CCCC[C@@H]2CN(C)C)c1`, the result in experiment [1], in experiment [6] and in experiment [7] was inactive. Also, the Potency entry in experiment [3], in experiment [9], in experiment [4], in experiment [5] and in experiment [10] was “inactive” in each case.

Regarding `NC1(c2ccccc2)CCCCC1`, the compound was classed as inactive in experiment [1], in [6] and in experiment [7]. The Potency entry in [2], in experiment [3], in experiment [4], in experiment [5], in experiment [10] and in experiment [8] was “inactive” each time.

`CON(C)C(=O)Nc1ccc(Br)c(Cl)c1`: the compound was classed as inactive in experiment [1] and in experiment [6]. The Potency entry in [2], in experiment [3], in [5] and in experiment [8] was “inactive” in each case.

As for `CCN[C@@H](C)Cc1cccc(C(F)(F)F)c1`, the call in experiment [1] and in [6] was inactive. For the same compound, the Potency entry in experiment [2], in experiment [4], in experiment [10] and in experiment [8] was “inactive” each time.

Turning to `CNC(=O)NC(O)C(Cl)(Cl)Cl` (stereo not drawn), the compound was called inactive in experiment [1], in [6] and in experiment [7]. Also, the Potency entry in experiment [2], in experiment [3], in experiment [4], in [5], in experiment [10] and in experiment [8] was “inactive” throughout.

Consider `CC(Cl)(Cl)Cl`, for which the compound was called inactive in experiment [1] and in experiment [6]. Also, the Potency result in experiment [2], in experiment [3], in experiment [4], in experiment [5], in experiment [10] and in [8] was “inactive” each time.

For `CC(C)(N)Cc1ccc(Cl)cc1`, the compound was called inactive in experiment [1] and in experiment [6]. Further, the Potency entry in experiment [2], in [9] and in experiment [10] was “inactive” each time.

With `CC(Cc1ccccc1)NCCCCl` (stereo not drawn), the compound was classed as inactive in [1], in experiment [6] and in [7]. Also, the Potency entry in [2], in [3], in experiment [4], in experiment [5], in experiment [10] and in [8] was “inactive” in each case.

Take `Oc1ccc(Cc2ccc(O)cc2)cc1`: the call in experiment [1], in experiment [6] and in experiment [7] was inactive. Moreover, the Potency entry in experiment [2], in experiment [3] and in [4] was “inactive” in each case.

Consider `CCCCCCCCBr`, for which the result in experiment [1], in experiment [6] and in experiment [7] was inactive. In addition, the Potency result in experiment [2], in [3], in experiment [4], in experiment [5], in [10] and in [8] was “inactive” throughout.

In the case of `C[N+]1(C)CCCCC1`, the compound was classed as inactive in [1], in experiment [6] and in experiment [7]. Moreover, the Potency entry in [2], in experiment [9], in [4], in [10] and in [8] was “inactive” in each case.

`CCSC(=O)Cl`: the compound was classed as inactive in experiment [1] and in experiment [6]. Also, the Potency entry in [2], in [3], in experiment [4], in experiment [5] and in experiment [8] was “inactive” each time.

`CC(C)(C)C(=O)C(Cl)Cl`: the result in experiment [1], in [6] and in [7] was inactive. Besides, the Potency entry in [2], in experiment [3], in experiment [4], in experiment [5] and in [8] was “inactive” in each case.

On to `O=C1C2CC=CCC2C(=O)N1SC(Cl)(Cl)Cl` (stereo not drawn), for which the compound was called inactive in experiment [1], in [6] and in [7]. Also, the Potency result in experiment [2] and in [3] was “inactive” each time. Moreover, the Potency entry was “inactive and 48.2 µM (active)” in experiment [10]; “inactive and 33.3 µM (active)” in experiment [8].
